PubChem BioAssay (NCI)
Compounds without any hit were thinned out: in the full panel of roughly 83,000, 20% have a hit.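 96-well plates, one dose, 48 hours. Percent growth reported; active if below 10.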 Values without a mark were called inactive. Active and inactive are the calls of the source.

Tested on: HL-60(TB) leukemia
Assay: NCI-60 one-dose screen, 48 h (100 = growth as untreated, 0 = no growth, -100 = all killed)
Conditions: 10 µM unless noted

Compound | growth
CC[n+]1c(/C=C/C=C2\N(C)c3ccccc3C2(C)C)sc2ccccc21 | -30.3% (active)
COC1=C(OC)C(=O)C(OC)=C(OC)C1=O | 102%
COc1ccc(/C(C)=C(\c2ccc(Cl)cc2)c2ccc(OCCN(C)C)cc2)cc1F | 58.2%
O=c1[nH]nc(SC2CCCCC2)c(=O)[nH]1 | 108%
O=C(c1ccccc1)C(Br)[N+](=O)[O-] (configuration not stated) | 62.3%
COc1cc(OC)c(NC(=O)n2ncc3cc(Nc4ncnc5ccccc45)ccc32)cc1Cl | 82.9%
Cc1cc(N/N=C/c2ccccn2)nc2ccccc12 | -12.8% (active)
Nc1ccn(C2CC(O)C(CO)O2)c(=O)n1 (configuration not stated) | 86.1%
O=[N+]([O-])c1cccc(/C=C/c2ccccn2)c1 | 120%
FC(F)(F)c1ccc(-c2cnc(Br)nc2NC2CCCCCC2)cc1 | 8.9% (active)
C=C1C(=O)O[C@H]2[C@H]1CC/C(COC(=O)/C=C\C(=O)NCc1ccc(Cn3c(=O)sn(-c4ccccc4)c3=O)cc1)=C\CC[C@@]1(C)O[C@@H]21 | -3.22% (active)
O=C(/C=C/c1ccc(Cl)cc1)c1ccc(NC(=O)N2CCN(c3cc4c(cc3F)c(=O)c(C(=O)O)cn4C3CC3)CC2)cc1 | 94.2%
CCCCCCCCCCCCCCCCCC1=NCCN1CCOC1=C(Cl)C(=O)c2ccccc2C1=O | 70.1%
O=C(Nc1nc(C(=O)N2CCN(C(c3ccccc3)c3ccccc3)CC2)cs1)c1ccc(NC2CCCCC2)c([N+](=O)[O-])c1 | 98.5%
COc1cc(NC(C)CCCN)c2ncccc2c1Sc1ccc(Cl)cc1 (configuration not stated) | 81.3%
CCCCCCCC(=O)Nc1nc2[nH]c(CN3CCN(Cc4cccc(I)c4)CC3)c(CN3CCN(Cc4cccc(I)c4)CC3)c2c(=O)[nH]1 | -49.3% (active)
COc1ccc(OC)c(C2OC(c3ccc4ccccc4c3O)=NN2C(C)=O)c1 (configuration not stated) | 19%
CCCc1cn(CC(=O)Nc2nc3ccccc3s2)nn1 | 101%
Nc1nc(N)c2cc(Sc3ccc4ccccc4c3)ccc2n1 | 31.4%
CCNc1ncnc2n[nH]nc12 | 94.8%
FC(F)(F)c1ccc(-c2nc(-c3nc4cc(Cl)c(Cl)cc4[nH]3)c3ccccn23)cc1 | 104%
CCOC(=O)c1ccc2n1CCCc1cnc(NC(C)=O)nc1-2 | 109%

Compound | growth
N[C@@H](Cc1ccccc1)[C@@H](O)C(=O)NCc1ccc(F)cc1 | 101%
CCOc1cccc2c(NC(C)CCCN(CC)CC)c(C)cnc12 (configuration not stated) | 105%
Nc1nc(-c2ccc(Cl)cc2)nc2c1sc(=S)n2-c1ccccc1 | 103%
COc1ccc(-c2nc3ccc(-c4nc5ccc(N6CCN(C)CC6)cc5[nH]4)cc3[nH]2)cc1OC | 49.1%
CCCCCCCCCCCCCCCC1=NCC[N+]1(CCO)CCO | 44.9%
CC(C)(C)n1cc(-c2ccnc(NCCCNS(=O)(=O)c3ccc(Cl)cc3)c2)c(-c2cccc(O)c2)n1 | -46.1% (active)
COC(=O)C1=C(C(=O)ON)C2C=CC1(C(Cc1ccccc1)Nc1ccccc1)O2 (configuration not stated) | 18.9%
Cc1cccc(NC(=O)c2sc3nc4c(cc3c2N)CCCC4)c1 | 22.1%
Cc1ccc(Nc2ccc(Nc3ccc(C)cc3)c3c2C(=O)c2cccc(O)c2C3=O)cc1 | 94.3%
CN(C)c1ccc(/C=C\c2ccnc3ccccc23)cc1 | 26.1%
O=c1[nH]c(=O)n(C2C[C@@H](O)[C@@H](CO)O2)cc1F (some centres not stated) | 27.1%
COc1cc(CNS(=O)(=O)c2ccc(C)cc2)ccc1OCc1cn(-c2ccc(F)cc2)nn1 | 114%
Cc1cc(C(=O)Nc2ccc3cc(CN4CCOCC4)ccc3n2)c(C)n1-c1ccccc1 | 14.5%
Cc1ccc(-c2nc([P+](c3ccccc3)(c3ccccc3)c3ccccc3)c(Nc3ccccc3)o2)cc1 | -48.4% (active)
Nc1no[n+]([O-])c1-c1nnc2c(n1)-c1ccccc1C2=O | 13.1%
Cc1ccc(-c2nc3ccccc3c(=O)n2/N=C/c2cccc3ccccc23)cc1 | 85.1%
Cc1cc2nc(CC(=O)c3ccccc3)c(=O)[nH]c2cc1C | 103%
Clc1ccc2c(c1)N(CCCN1CCCC1)c1ccccc1S2 | 17.1%
COc1ccc(OC)c2ncccc12 | 98.9%
O=C(CN1C(=O)/C(=C/c2ccc(Cl)cc2)SC1=S)NCCCN1CCOCC1 | 98.7%
CCCCOc1ccc(C(C)(C)c2ccc(OCCCC)cc2)cc1 | 92.5%
CCOC(=O)N/N=C\C(C)=N\NC(=O)OCC | 92.9%

Compound | growth
COCc1c(-c2ccc(NC(=O)Nc3cc(C(F)(F)F)ccc3F)c(F)c2)c2c(N)ncnn2c1CN1CCOCC1 | -22% (active)
O=C(/C=C/c1ccc([N+](=O)[O-])cc1)c1ccc2c3c(cccc13)CC2 | 14.4%
COc1cc2c(c(OC)c1OC)C(=O)N[C@@H]1[C@@H](O)[C@@H](O)[C@H](O)C[C@@H]21 | 99.3%
Oc1ccc(CCCCCCc2ccc(O)cc2)cc1 | 100%
COc1ccc(C(=O)/C=C/c2cc(-c3cc(OC)c(OC)c(OC)c3)n[nH]2)cc1OC | 3.15% (active)
Cc1c(-c2csc(-n3nc(C(F)(F)F)cc3C(F)(F)F)n2)no[n+]1[O-] | 97%
CN1CCN(Cc2ccc(NC(=O)c3cncc(C#Cc4ncc5ccccn45)c3)cc2C(F)(F)F)CC1 | -3.92% (active)
CCOC(=O)c1ccc2c(c1)[n+](=O)c(C(C)=O)c(C(F)(F)F)n2[O-] | -65.9% (active)
O=C(CCc1nnc2sc(Cc3ccccc3Cl)nn12)c1nc2ncccc2[nH]1 | 116%
Cn1cc(/C=C2/C(=O)Nc3ccccc32)c2ccccc21 | 85.8%
CCCCN(C=S)CCCC | 104%
O=C1C[C@H](Sc2nc(-c3ccc(F)cc3)cc(C(F)(F)F)n2)[C@H]2CO[C@@H]1O2 | 46.9%
Cc1ccc2[nH]c(=O)c3c(c2c1)OC(N)=C(C#N)C31c2cc(Br)ccc2-c2ccc(Br)cc21 | 85.7%
c1ccc([C@H]2CN3CCSC3=N2)cc1 | 99.1%
COc1cc(/C=C2\C(=O)N(CCOc3cc(O)c4c(=O)cc(-c5ccccc5)oc4c3)c3ccccc32)cc(OC)c1O | -9.06% (active)
Cc1cc(Br)c2nsnc2c1[N+](=O)[O-] | 37.7%
O=C(CCN1CCCC1)Nc1ccc2c(NCCCCc3ccccc3)c3ccccc3nc2c1 | -62.3% (active)
O=C(O)CCN1CCN(c2cccc(Cl)c2)CC1 | 97%
CN1C[C@@H](c2ccc(Cl)cc2)[C@]2(NC(=S)N(c3ccccc3)C2=O)[C@@]12C(=O)NC1C=CC(Br)=C[C@H]12 (some centres not stated) | 40.2%
O=C(/C(=C/c1ccc([N+](=O)[O-])cc1)c1ccccc1)c1ccccc1 | 16.9%
NC[C@@H]1CCN(c2cc3c(cc2F)c(=O)n(N)c(=O)n3Cc2ccc(-c3ccccc3)cc2)C1 | 90.4%
Clc1ccc(/C=N\N=C\c2ccc(Cl)c(Cl)c2)cc1Cl | 135%

Compound | growth
Nc1ccc(-c2cccs2)cc1NC(=O)c1ccc(CCCC(=O)Nc2ccc(C3CC3N)cc2)cc1 (configuration not stated) | 66%
O=C(Nc1cccc(C2=NCCN2)c1)c1ccc(N=Nc2ccc(C(=O)Nc3cccc(C4=NCCN4)c3)cc2)cc1 | 42.5%
CCCCOc1c(N)cccc1C(=O)OCCN(CC)CC | 64.3%
COc1ccc(-c2nc3sc4c(c3c(=O)[nH]2)CCCCCC4)cc1 | 29%
Cc1ccc2c(c1)C(=O)/C(=C/c1cccc(OCC(=O)c3ccc(Cl)cc3)c1)CS2 | 43.1%
COCCNC1=C(Cl)C(=O)c2ccccc2C1=O | 110%
O=C(NCN1C(=O)c2cccc3cccc(c23)C1=O)N1CCC(Cc2ccccc2)CC1 | 96.1%
C#CCOc1ccc2ncnc(NCc3cccc(NC(=O)CCl)c3)c2c1 | 19.5% [8.25 µM]
CC(C)C[C@H](NC(=O)[C@H](Cc1ccccc1)n1ccc(N2CCCCC2)cc1=O)B(O)O | 1.9% (active)
Cn1ncc2cc3c(Nc4ccc(Cl)cc4)cccc3nc21 | 95.1%
Cc1n[nH]c(=O)n(/N=C\c2c[nH]c3ccccc23)c1=O | 89.1%
Nc1nc(Nc2ccc(F)cc2)nn1C(=O)c1cc(Cl)ccc1Cl | 65.1%
COc1ccc(C2=NC(=O)NC2c2ccc(OC)cc2)cc1 (configuration not stated) | 61.2%
COc1ccc(C2C=C(c3ccc(Cl)cc3)N=C3SC=C(C)N32)c(Br)c1 (configuration not stated) | 7.64% (active)
COc1cc(C(=O)c2cc(C)c3[nH]c4ccc(Cl)cc4c3c2C)cc(OC)c1OC | 0.383% (active)
CN(C)C(=O)c1ccc(SC(=S)NCc2ccccc2)cc1 | -32% [100 µM] (active)
Cc1cc(C)nc(SC2=C(Nc3ccc(C)c(Cl)c3)C(=O)N(Cc3ccccc3)C2=O)n1 | 26.1% [30 µM]
O=c1[nH]c(NCc2nnnn2-c2ccc(Br)cc2)nc2sc3c(c12)CCCC3 | 103%
CO[C@H]1NC(=O)N(S(=O)(=O)c2ccc(Cl)cc2)[C@@H]1OC | 105%
CC1C(c2ccccc2)OCCN1C(=S)Nc1ccc(S(=O)(=O)N2CCCCC2)cc1 (configuration not stated) | 89.1%
COC(=O)Cc1cc(COC(C)=O)ccc1C | 84.8%
